{
  "source": "PubChem BioAssay AID624405",
  "about": "(Broad Institute, 2012)",
  "note": "The whole screen tested about 1,900 compounds, of which about 250 (13%) were called active. Roughly 4% stayed inconclusive and do not appear here. These entries were drawn from the full list. Potency and affinity values are given separately. Unmarked numbers belong to inactive results.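 The calls were made as follows: active = fitted curve reaches 40% rescue activity at or below the top valid dose, in every test run; inconclusive = test runs disagree, some active and some inactive; inactive = every run misses the threshold or moves the wrong way.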",
  "data": [
    {"test": "rescue of simvastatin-induced ATP loss – cell-based, C2C12 myotubes, ATP luminescence, cherry pick, dose response (AID 624405);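 also: myotubes are challenged with simvastatin at 10 µM to lower ATP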", "conditions": "48 h, scaled: DMSO wells 0, geranylgeraniol wells 100; series mostly up to 19.5 µM; rescue activity (ATP increase): at the top concentration", "values": [
      {"molecule": "C[C@@H]1CN([C@@H](C)CO)C(=O)Cc2cc(NC(=O)CCCCCC(=O)Nc3ccccc3N)ccc2O[C@@H]1CN(C)Cc1ccc(C(F)(F)F)cc1", "rescue activity (ATP increase)": "13.1% [at 21 µM]"},
      {"molecule": "C[C@@H]1CN([C@H](C)CO)C(=O)Cc2cc(NC(=O)CCCCCC(=O)Nc3ccccc3N)ccc2O[C@H]1CN(C)Cc1ccc(C(F)(F)F)cc1", "rescue activity (ATP increase)": "40.4%"},
      {"molecule": "C[C@@H]1CN([C@@H](C)CO)C(=O)Cc2cc(NC(=O)CCCCCC(=O)Nc3ccccc3N)ccc2O[C@H]1CN(C)Cc1ccc(C(F)(F)F)cc1", "rescue activity (ATP increase)": "16%"},
      {"molecule": "C[C@@H]1CN([C@H](C)CO)C(=O)Cc2cc(NC(=O)CCCCCC(=O)Nc3ccccc3N)ccc2O[C@@H]1CN(C)Cc1ccc(C(F)(F)F)cc1", "rescue activity (ATP increase)": "11% [at 16 µM]"},
      {"molecule": "Cc1cc(C)c2c(CN3CCN(Cc4ccc5c(c4)OCO5)CC3)cc(=O)oc2c1", "rescue activity (ATP increase)": "3.37%"},
      {"molecule": "C[C@H](CO)N1C[C@H](C)[C@@H](CN(C)Cc2ccc(C(F)(F)F)cc2)Oc2ccc(NS(=O)(=O)c3ccc(Cl)cc3)cc2CC1=O", "rescue activity (ATP increase)": "12.9%"},
      {"molecule": "C[C@@H]1CCCCO[C@@H](CN(C)Cc2ccc(C(F)(F)F)cc2)[C@H](C)CN([C@@H](C)CO)C(=O)c2cc(NS(=O)(=O)c3cccs3)ccc2O1", "rescue activity (ATP increase)": "-14.7%"},
      {"molecule": "Cc1ccc(-c2cnc3c(c2)C(=O)N([C@H](C)CO)C[C@H](C)[C@@H](CN(C)C(=O)Cc2ccccc2)O3)cc1", "rescue activity (ATP increase)": "24.1%"},
      {"molecule": "CCC(C)(C)NC(=O)CN(C(=O)CNS(=O)(=O)c1ccccc1)c1ccccc1", "rescue activity (ATP increase)": "7.7%"},
      {"molecule": "COc1ccc(CN2[C@@H](CO)[C@@H]3c4ccccc4N(C(=O)c4ccccc4)C[C@@H]32)cc1", "rescue activity (ATP increase)": "-25.7%"},
      {"molecule": "Fc1ccc(C(c2nnnn2C2CCCC2)N2CCN(Cc3ccccc3)CC2)cc1", "note": "(stereo not given)", "rescue activity (ATP increase)": "-29.7%"},
      {"molecule": "CC(C)CC(c1nnnn1C1CCCC1)N1CCN(c2ccccc2F)CC1", "note": "(stereo not given)", "rescue activity (ATP increase)": "-4.36%"},
      {"molecule": "Cc1ccc(NS(=O)(=O)c2ccc(C)c(C(=O)N3CCN(C)CC3)c2)cc1", "rescue activity (ATP increase)": "8.73%"},
      {"molecule": "Cc1ccc(-n2c(=O)cc(N3CCN(C(=O)c4ccco4)CC3)[nH]c2=O)cc1", "rescue activity (ATP increase)": "14.2%"},
      {"molecule": "COc1ccc(Oc2coc3c(CN(C)C)c(O)ccc3c2=O)cc1", "rescue activity (ATP increase)": "-19%"},
      {"molecule": "O=C(Nc1ccc(N2CCN(C(=O)c3ccccc3)CC2)c(Cl)c1)c1ccco1", "rescue activity (ATP increase)": "49.6%"},
      {"molecule": "Cc1cc(N2CCN(c3nnnn3-c3ccccc3)CC2)n2ncnc2n1", "rescue activity (ATP increase)": "12.1%"},
      {"molecule": "C=CCSc1nnc(CSc2nc3sc4c(c3c(=O)[nH]2)CCCC4)n1-c1ccccc1", "rescue activity (ATP increase)": "15.6%"},
      {"molecule": "C[C@@H]1CN([C@@H](C)CO)C(=O)c2cc(C#CC3CCCCC3)cnc2O[C@H]1CN(C)C(=O)C1CCCCC1", "rescue activity (ATP increase)": "7.55%"},
      {"molecule": "COc1cc2c(cc1OC)C(c1cc(OC)c(OC)c(OC)c1)NCC2", "note": "(stereo not given)", "rescue activity (ATP increase)": "26.8%"},
      {"molecule": "C[C@@H]1CCCCO[C@H](CN(C)C(=O)Nc2cccc3ccccc23)[C@@H](C)CN([C@H](C)CO)C(=O)c2cc(NS(=O)(=O)c3ccc(Cl)cc3)ccc2O1", "rescue activity (ATP increase)": "0.795%"},
      {"molecule": "CCN(CC)C(=O)c1sc(N)c(C#N)c1C", "rescue activity (ATP increase)": "-19.9%"},
      {"molecule": "COc1ccc(CN(C)C[C@H]2OCCCC[C@H](C)Oc3ccc(NC(=O)NC(C)C)cc3C(=O)N([C@@H](C)CO)C[C@H]2C)cc1", "rescue activity (ATP increase)": "-12.1%"},
      {"molecule": "CS(=O)(=O)N1CCN(c2cccc(Cl)n2)CC1", "rescue activity (ATP increase)": "38.9%"},
      {"molecule": "O=C(c1ccccc1CCc1ccccc1)N1CCOCC1", "rescue activity (ATP increase)": "9.2%"},
      {"molecule": "C[C@@H]1CCCCO[C@H](CN(C)S(=O)(=O)c2ccc(F)cc2)[C@H](C)CN([C@@H](C)CO)C(=O)c2cc(NC(=O)Cc3ccccc3)ccc2O1", "rescue activity (ATP increase)": "2.54%"},
      {"molecule": "Cc1ccccc1C(=O)NCc1nnc(SCC(=O)N2CCN(c3ccccc3)CC2)n1C", "rescue activity (ATP increase)": "2.25%"},
      {"molecule": "C[C@@H]1CN([C@H](C)CO)C(=O)c2cccc(NC(=O)c3ccc(-c4nccs4)cc3)c2O[C@@H]1CN(C)C(=O)Nc1cccc2ccccc12", "rescue activity (ATP increase)": "11.6%"},
      {"molecule": "C[C@H]1CN([C@@H](C)CO)C(=O)Cc2cc(NC(=O)Nc3ccc4c(c3)OCO4)ccc2O[C@@H]1CN(C)Cc1ccc(-c2ccccc2)cc1", "rescue activity (ATP increase)": "22.7%"},
      {"molecule": "C[C@H](CO)N1C[C@H](C)[C@@H](CN(C)Cc2ccc(-c3ccccc3)cc2)Oc2ccc(NC(=O)Nc3ccc4c(c3)OCO4)cc2CC1=O", "rescue activity (ATP increase)": "17.1%"},
      {"molecule": "C[C@@H]1CCCCO[C@@H](CN(C)S(=O)(=O)c2ccc(F)cc2)[C@H](C)CN([C@@H](C)CO)C(=O)c2cc(NC(=O)Nc3cccc4ccccc34)ccc2O1", "rescue activity (ATP increase)": "33.3%"},
      {"molecule": "C[C@@H]1CN([C@@H](C)CO)S(=O)(=O)c2ccc(/C=C/c3ccccc3)cc2O[C@@H]1CN(C)C(=O)NC1CCCC1", "rescue activity (ATP increase)": "28.4%"},
      {"molecule": "CCCn1c(SCC(=O)c2ccc(OC)c(OC)c2)nc2c1c(=O)n(C)c(=O)n2C", "rescue activity (ATP increase)": "8.41%"},
      {"molecule": "Cc1ccc(N(C(=O)Cn2nnc3ccccc32)C(C(=O)NCc2ccco2)c2ccc(C)o2)cc1", "note": "(stereo not given)", "rescue activity (ATP increase)": "65.9%"},
      {"molecule": "C[C@@H]1CN([C@@H](C)CO)C(=O)Cc2cc(NS(=O)(=O)c3ccc(Cl)cc3)ccc2O[C@H]1CN(C)Cc1ccc(Cl)c(Cl)c1", "rescue activity (ATP increase)": "29.6%"},
      {"molecule": "C[C@H](CO)N1C[C@H](C)[C@@H](CN(C)Cc2ccc(Cl)c(Cl)c2)Oc2ccc(NS(=O)(=O)c3ccc(Cl)cc3)cc2CC1=O", "rescue activity (ATP increase)": "28.5%"},
      {"molecule": "C[C@@H]1CN([C@H](C)CO)C(=O)Cc2cc(NS(=O)(=O)c3ccc(F)cc3)ccc2O[C@@H]1CN(C)Cc1ccc(C(F)(F)F)cc1", "rescue activity (ATP increase)": "3.64%"},
      {"molecule": "C[C@@H]1CN([C@H](C)CO)C(=O)Cc2cc(NS(=O)(=O)c3ccc(F)cc3)ccc2O[C@H]1CN(C)Cc1ccc(Cl)c(Cl)c1", "rescue activity (ATP increase)": "30.5%"},
      {"molecule": "C[C@@H]1CN([C@H](C)CO)C(=O)Cc2cc(NS(=O)(=O)c3ccc(F)cc3)ccc2O[C@@H]1CN(C)Cc1ccc(Cl)c(Cl)c1", "rescue activity (ATP increase)": "22.2%"},
      {"molecule": "C[C@@H]1CN([C@H](C)CO)C(=O)Cc2cc(NS(=O)(=O)c3ccc(F)cc3)ccc2O[C@H]1CN(C)Cc1ccc(C(F)(F)F)cc1", "rescue activity (ATP increase)": "31.3%"},
      {"molecule": "CCCCc1ccc(S(=O)(=O)NCCc2ccncc2)cc1", "rescue activity (ATP increase)": "2.98%"},
      {"molecule": "C[C@H](CO)N1C[C@H](C)[C@H](CN(C)S(=O)(=O)c2ccc(F)cc2)Oc2ncc(C#Cc3cccc(F)c3)cc2C1=O", "rescue activity (ATP increase)": "7.8%"},
      {"molecule": "CCOC(=O)C1(C)NC(c2ccc(N(C)C)cc2)C2C(=O)N(c3ccc(OC)cc3)C(=O)C21", "note": "(stereo not given)", "rescue activity (ATP increase)": "-13.4%"},
      {"molecule": "C[C@@H]1CN([C@@H](C)CO)C(=O)c2cc(NS(C)(=O)=O)ccc2O[C@@H](C)CCCCO[C@@H]1CN(C)S(=O)(=O)c1ccc(Cl)cc1", "rescue activity (ATP increase)": "24.3%"},
      {"molecule": "CCOc1nc(Nc2ccc(F)cc2)nc(N2CCN(c3ccc(OC)cc3)CC2)n1", "rescue activity (ATP increase)": "-11.5%"}
    ]}
  ]
}
